PubChem BioAssay AID1007 (NMMLSC, 2008)
In all, about 190,000 compounds went through this assay and about 80 (0.04%) were called active. Rule as the data show it: active = inhibition above about 40%. These entries were drawn from the full list.

target: Bcl-2-like protein 1 (Homo sapiens) (UniProt Q07817); experiment: inhibitors of Bim-Bcl-XL binding, primary screen, biochemical, multiplexed, bead flow cytometry, human Bcl-XL (AID 1007); settings: Bim peptide-Bcl-XL binding, fluorescence, at 10 µM, active compounds read high
Sequence (Q07817 whole entry, looked up): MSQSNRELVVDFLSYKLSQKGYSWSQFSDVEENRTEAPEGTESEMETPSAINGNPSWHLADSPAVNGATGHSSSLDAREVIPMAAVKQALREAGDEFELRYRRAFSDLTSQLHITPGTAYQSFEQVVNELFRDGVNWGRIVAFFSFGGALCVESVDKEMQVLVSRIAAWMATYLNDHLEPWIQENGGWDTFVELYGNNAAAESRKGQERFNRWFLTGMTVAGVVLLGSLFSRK

inhibition, inactive:
COc1ccc(-c2[nH]ncc2CN(C)Cc2cccnc2)c(F)c1 0%, Cc1ccc2c(c1)C1CN(C)CCC1N2S(=O)(=O)c1ccc(Oc2ccc([N+](=O)[O-])cc2)cc1 (stereo unspecified) -1%, CS(=O)(=O)N(CC(=O)N/N=C/c1ccccn1)c1ccc(Oc2ccccc2)cc1 -4%, CCOCCCNC(=O)C(=O)NCCCOCC -11%, O=C(COC(=O)Cc1ccc(F)cc1)Nc1cc(S(=O)(=O)N2CCOCC2)ccc1N1CCCC1 -11%, Cc1nc(N2CCC(C)CC2)c2c(C)c(C(=O)Nc3cc(F)ccc3C)sc2n1 -5%, Cc1ccc(C)c(CSc2nc(-c3ccco3)nc3c2c(=O)n(C)c(=O)n3C)c1 -2%, CCN(CC)CCn1c(/N=C/c2cc(Br)ccc2O)nc2ccccc21 -11%, O=[N+]([O-])c1ccccc1Nc1ccc(O)cc1 -5%, Cc1c(C(=O)O)nnn1-c1nonc1N 0%, CN1CCN(C(CNS(=O)(=O)c2cccs2)c2cccnc2)CC1 (stereo unspecified) 0%, O=C(Cc1cccs1)N/N=C/c1ccc(OCc2ccccc2)cc1 -4%, O=C(Nc1ccc2oc(-c3ccccc3F)nc2c1)c1ccco1 0%, O=c1c(Cl)c(NCc2ccc(F)cc2Cl)cnn1C12CC3CC(CC(C3)C1)C2 -8%, COC(=O)c1ccc(OCC(O)CN(CCO)CC(O)Cn2ccc3ccccc32)cc1 (stereo unspecified) -8%, CCc1ccc(-c2cc(C(=O)NN3CCN(C)CC3)c3ccccc3n2)cc1 -6%, COc1ccc(CCc2nnc(CCC(=O)NCc3cnn(-c4ccccc4C)c3)o2)cc1 0%, Cc1ccc(NC(=O)Cn2cccc2C2=NC(c3ccccc3)CO2)c(C)c1 (stereo unspecified) -2%, CC(Sc1nc2c([nH]c3ccccc32)c(=O)n1C)c1ccccc1 (stereo unspecified) -6%, O=C(Nc1ccccc1C(=O)N1CCOCC1)c1ccc(Cl)cc1 0%, Cc1nnc(SCC2=C(C(=O)O)N3C(=O)C(NC(=O)Cn4nc(C)c(Cl)c4C)C3SC2)s1 (stereo unspecified) -6%, O=C(NC(CC(=O)N1CCN(c2ccccc2)CC1)c1ccccc1)c1ccccc1Cl (stereo unspecified) -6%, COc1ccc(NC(=O)COc2ccc(C(=O)OCC(=O)N(C)C3CCS(=O)(=O)C3)cc2OC)cc1 (stereo unspecified) -2%, Cn1c(CCC(=O)Nc2ccccc2F)nnc1SCC(=O)Nc1ccccc1Cl -5%, COc1ccc(NC(=O)CC2C(=O)OCC3CCCCN32)cc1Cl (stereo unspecified) -4%, O=[N+]([O-])c1cccc(S(=O)(=O)N2CCCCCC2)c1 -7%, CCN1CCC2(CC1)N=C(c1ccc(F)cc1)C(=S)N2C(=O)c1ccc(C)cc1 -10%, Cc1ccc2c(=O)oc(N(C)C)nc2c1 1%, Cc1cc(C)c(C(N)=O)c(Cl)n1 -2%, CCOC(=O)c1ccc(NC(=O)C2CC(=O)Nc3nc4ccccc4n32)cc1 (stereo unspecified) 2%, CCn1c(N)c(Br)c(=O)[nH]c1=O -2%, C#Cc1ccc([C@@H]2C=C(C(=O)O)O[C@H](OCCCCO)C2)cc1 -4%, CCN(CC)CC1(O)CCN(C(=O)c2ccc(Cl)c(Cl)c2)CC1 0%, CCC(CC)c1nnc(NC(=O)/C=C/c2ccco2)s1 -8%, O=C(NCc1ccco1)C(=O)c1cn(CC(=O)N2CCCCCC2)c2ccccc12 -2%, COc1ccc(CNC(=O)CCCn2nc(C)c([N+](=O)[O-])c2C)cc1 -4%, O=C(N1CCCC1)C12CC3CC(C1)CC(C(=O)N1CCCC1)(C3)C2 -4%, Cc1ccccc1CN(c1ccc(C(=O)NCC2CCCO2)cc1)S(C)(=O)=O (stereo unspecified) -6%, O=C(c1cccc(F)c1)N1CCN(c2ccc([N+](=O)[O-])c3cccnc23)CC1 -4%, COc1cccc(C(=O)N2CCCC(CCC(=O)NCc3ccc(F)c(F)c3)C2)c1 (stereo unspecified) -1%, CCOC(=O)CCCNC(=O)COC(=O)c1cc(Br)c(Br)s1 2%, Cc1ccccc1-c1n[nH]c(=S)n1/N=C/c1ccc(-c2ccccc2Br)o1 -1%, CC1CCCC(C)N1/N=C/c1ccccc1OC(F)F (stereo unspecified) 2%, O=C1NC(c2ccccc2)CCC1(Cl)Cl (stereo unspecified) -5%, O=C(O)CC(SCC(=O)Nc1ccc(Br)cc1)C(=O)O (stereo unspecified) -2%, COc1cc(Cl)c(C)cc1NC(=O)COC(=O)c1cc(SC)ccc1Cl -6%, COC(=O)c1ccccc1SC1CC(=O)N(c2cccc(C)c2)C1=O (stereo unspecified) -2%, Cc1ccc(NC(=O)Nc2nnc(-c3ccncc3)s2)cc1 -2%, OCCn1c(-c2ccccc2)csc1=Nc1ccccc1 -3%, COc1ccccc1N1CCN(/N=C\C(Br)=C\c2ccccc2)CC1 -1%, Cc1nc2c(C(=O)NCc3cccs3)cnn2c(C)c1Cc1ccc(F)cc1 1%, O=C(CN(c1cccc(Cl)c1)S(=O)(=O)c1ccccc1)NN=C1CCCC1 -1%, CC(C)C(=O)Nc1c(O)c2ccccc2[nH]c1=O -4%, Cc1cc(C(=O)CCl)c(C)n1CC1COc2ccccc2O1 (stereo unspecified) 0%, COc1cccc2c(N/N=C/c3ccco3)cc(C)nc12 0%, CCc1ccccc1N1C(=O)C2C3CC(=O)C(c4ccccc43)C2C1=O (stereo unspecified) -2%, Cn1nnnc1-c1cc(Cl)cc(Cl)c1 0%, O=C(Oc1ccccc1Cl)c1ccc(N2CCOCC2)c([N+](=O)[O-])c1 3%, COc1ccc(Nc2nc(N)nc(CSC(=S)N3CCC(C)CC3)n2)cc1 20%, CC1CCN(c2ccc(C(=O)Nc3nnc(C4CC4)s3)cc2[N+](=O)[O-])CC1 -12%, NS(=O)(=O)c1cccc(NC(=O)COC(=O)/C=C/c2ccco2)c1 -2%, N#CC1=C(N)Oc2[nH]c(=S)[nH]c(=O)c2C12C(=O)Nc1ccccc12 (stereo unspecified) -1%, Nc1[nH][nH]c(=O)c1N=Nc1ccc2c(c1)OCO2 0%, Cc1cc[n+](-c2[nH]c(=O)sc2/C=N/NC(=O)c2ccccc2[O-])cc1C -7%, O=C(NCC(O)c1ccc([N+](=O)[O-])cc1)C1CCCCC1 (stereo unspecified) 0%, CCCC(C)C(=O)NCc1ccncc1 (stereo unspecified) 0%, CCOc1ccc(S(=O)(=O)Nc2nccs2)cc1 -2%, CCOC(=O)c1c(C)n(C)c2ccc(OC)c(NS(=O)(=O)CC)c12 -7%, COc1cc(C(=O)NCc2ccc3c(c2)cc(C)n3C)cc(OC)c1OC -2%, O=c1[nH]oc(O)c1-c1ncc(C(F)(F)F)cc1Cl -2%, COc1ccc(CC(=O)N[C@@H](CCSC)c2nc3ccccc3[nH]2)cc1 -5%, Cc1cccc(NC(=S)NC(=O)c2ccc(Br)o2)c1 0%, Cc1c(-c2cccc(Cl)c2)nc2ccccc2c1C(=O)OCC(=O)N(C)C1CCS(=O)(=O)C1 (stereo unspecified) 0%, CCOC(=O)C1=C(C)N=C2c3ccccc3C(=O)C2C1c1ccc(Br)cc1 (stereo unspecified) -6%, Cc1ccc(-c2nn(-c3ccccc3)cc2C(=O)Nc2cccc(S(=O)(=O)N3CCOCC3)c2)cc1 -14%, CN(C)c1ccc(C=NCCc2ccc(S(N)(=O)=O)cc2)cc1 -3%, COc1ccccc1-n1c(C)nc2cc(C(=O)NCc3ccc4c(c3)OCO4)ccc21 -10%, CCOC(=O)c1ccc(N2C(=O)CC(N3CCN(C(=O)c4ccccc4)CC3)C2=O)cc1 (stereo unspecified) -1%, O=[N+]([O-])c1ccc(F)cc1Oc1nc(-c2cccnc2)nc2ccccc12 1%, COc1ccc(/C=N/N=C/c2c[nH]c(=O)c(C#N)c2Nc2ccccc2)cc1 11%, COc1cc(C2OC(c3cc(OC)c(OC)c(OC)c3)C(C)C2C)cc(OC)c1OC (stereo unspecified) -1%, CN(C)CCCCCN(C)Cc1cc2ccccc2o1 -2%, COc1ccc(C(=O)COC(=O)COc2ccc(C)c(C)c2)cc1 -2%, Cc1ccc(S(=O)(=O)N(C)c2ccc(OCC(=O)NC3=NCCS3)cc2)cc1 0%, CC(=O)NC1C(Oc2ccc(C)cc2)OC2COC(c3ccco3)OC2C1O (stereo unspecified) -6%, Cc1ccc(C(=O)C(=S)N2CCOCC2)cc1 -9%, COc1cc(CN2CCNC(=O)C2CC(=O)NCCc2ncccc2C)cc(OC)c1 (stereo unspecified) -3%, C=CCn1c(SCC(=O)CC(=O)OCC)nc2cc(C(=O)N3CCC(C(N)=O)CC3)ccc2c1=O -5%, Cc1ccc(C)c(NC(=O)CCC(=O)N/N=C2/CC(=O)CC(C)(C)C2)c1 0%, Cc1cc(C)c[n+](-c2nc3ccccc3nc2[N-]S(=O)(=O)c2cccs2)c1 -3%, O=C(Nc1cccc(C(F)(F)F)c1)c1ccc(N2CCNCC2)c([N+](=O)[O-])c1 0%, O=C(NCc1cccs1)C1CCN(S(=O)(=O)c2ccc(Cl)cc2)CC1 0%, CCN(CC(=O)NC(=O)NCc1ccccc1)Cc1nc2ccccc2c(=O)[nH]1 1%, C/C(=N/OC(=O)c1c(-c2c(F)cccc2Cl)noc1C)c1cnccn1 -3%, Cc1ccc(-c2nn(-c3cccc(F)c3)cc2CNCCc2ccncc2)o1 -2%, O=C(CSc1ccccc1F)NC1CCS(=O)(=O)C1 (stereo unspecified) 0%
